D2 antagonist = D2 dopamine receptor (human) antagonism | P14416 | HEK293 TREx D2 cells, calcium flux, dopamine EC80 | inhibition, % at 10 µM | hit rate 2% among 340,000 | AID 485344; in the data active means inhibition above about 30%; inactive means below that, where a call was filed; further: 0% is about no effect
Target sequence (P14416 whole entry, looked up): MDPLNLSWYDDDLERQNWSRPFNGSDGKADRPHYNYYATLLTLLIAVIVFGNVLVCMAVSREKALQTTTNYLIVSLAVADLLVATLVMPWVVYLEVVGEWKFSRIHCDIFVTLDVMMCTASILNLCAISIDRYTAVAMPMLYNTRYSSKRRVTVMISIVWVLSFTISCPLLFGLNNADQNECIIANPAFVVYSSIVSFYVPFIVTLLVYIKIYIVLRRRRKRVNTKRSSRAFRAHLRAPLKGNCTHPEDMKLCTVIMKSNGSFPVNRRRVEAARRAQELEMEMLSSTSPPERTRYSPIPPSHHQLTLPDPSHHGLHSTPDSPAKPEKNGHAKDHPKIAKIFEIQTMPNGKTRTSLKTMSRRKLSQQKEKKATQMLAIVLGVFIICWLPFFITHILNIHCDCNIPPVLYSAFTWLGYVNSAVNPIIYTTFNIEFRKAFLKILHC
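Dopamine at EC80 is the agonist stimulus; test compounds precede it by 180 s. Calcium flux read kinetically in a force-coupled, inducible HEK293 T-REx D2 cell line.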
D2 PAM-1 = positively modulates the human D2 dopamine receptor allosterically. HEK293 T-REx D2, calcium flux, EC20 dopamine potentiation. potentiation, % at 10 µM. hit rate 0.34% among 340,000;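 active means potentiation over 3 SD above the plate norm, cut at about 30% in these data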; further: 0% is about no effect
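Using a no-wash calcium dye in inducible, force-coupled HEK293 Trex cells expressing D2, we tracked fluorescence each second for 180 s after compound, then for 180 s after EC20 dopamine to detect augmented signalling.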
D2 ag-1 = activates the human D2 dopamine receptor. P14416. DiscoveRx PathHunter D2 beta-arrestin, luminescence, 90 min; 100% = 57 uM dopamine signal. hit rate 0.084% among 360,000. activation, % (concentration not given with the values); in the data active means activation above about 40%; inconclusive means between about 15% and that limit
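Agonist mode: compounds alone added to overnight-plated D2 PathHunter cells for 90 min at 37 C, with 57 uM final dopamine (EC100) defining full response. Beta-arrestin recruitment detected by chemiluminescent reagent, read after 1 h at ambient temperature.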
D2 PAM-2 = positive allosteric modulators of human D2 dopamine receptor; P14416; potentiation, % (no concentration beside the values); AID 624464; hit rate 0.23% among 360,000; DiscoveRx D2 beta-arrestin cells, luminescence, 90 min; 100% = 57 uM dopamine signal; in the data active means potentiation above about 50%; inconclusive means mostly about 30% to 49%
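D2 cells co-treated with compound plus 50 nM dopamine (EC20) for 90 min at 37 deg C to detect potentiation. Beta-arrestin recruitment was read as enzyme-fragment luminescence after 1 h at ambient temperature. Full response was set by 57 uM dopamine.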
D2 ag-2 = agonists of human D2 dopamine receptor. P14416. HEK293 T-REx D2 cells, calcium flux agonist mode. activation, % at 2 µM. hit rate 0.53% among 340,000;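 active means activation over 3 SD above normal in the single-dose calcium agonist read, cut at about 30% in these data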; further: 0% is about no effect
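Calcium-flux readout, 1 cycle/sec over 180 s following compound pin transfer, in inducible HEK293 Trex D2 cells (force-coupled); dopamine controls included. Positive calcium responses during this window marked compounds as potential agonists.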
* = called active by the depositor; ? = inconclusive; . = no result given. Rows were chosen to be rich in hits. Some 2.4% of all compounds tested hit in one or more screens of this group.

SMILES	D2 antagonist	D2 PAM-1	D2 ag-1	D2 PAM-2	D2 ag-2
COCCCNC(=O)CCCN1C(=O)CCn2nc(-c3cn(C)c4ccccc34)cc21	.	-1	.	.	0
CC(=O)NC1=NN(C(C)=O)C(C)(CS(=O)(=O)c2ccc3ccccc3c2)S1 (stereo unspecified)	39*	4	-2	-25	0
Cc1cc(C)cc(-c2nnc(SCC(=O)Nc3cc(C)on3)o2)c1	36*	8	0	-11	0
CCOC(=O)C1CCN(C(=O)COC(=O)c2ccccc2C(=O)c2ccc(Cl)cc2)CC1	-11	-1	-6	-3	0
O=C(CN1CCc2cc3c(cc2C1)OCCCO3)Nc1c(F)cccc1F	42*	-3	-1	-25	1
O=C(COC(=O)c1ccc([N+](=O)[O-])o1)c1ccccc1	6	-3	8	65*	1
C=CCn1c(SCC(=O)Nc2ccc(O)cc2)nc2sc(CC)cc2c1=O	31*	3	2	-2	-1
O=C(Nc1ccc2c(c1)OCCO2)c1cc2ccccc2o1	33*	-6	0	-18	-1
O=C(COC(=O)CCNS(=O)(=O)c1ccccc1F)Nc1nnc(-c2ccccc2)o1	32*	-8	-6	9	-1
COC(=O)C1CCN(S(C)(=O)=O)CC1	-15	42*	-4	-4	1
COc1ccc(NC(=O)c2ccc(-n3cncn3)c([N+](=O)[O-])c2)cc1OC	35*	-2	3	13	-1
COc1ccc(CSC2=CS(=O)(=O)c3ccccc3N2)cc1	7	-2	0	-1	0
Cc1ccccc1OCc1nc2ccccc2c(=O)n1/N=C/c1cn[nH]c1-c1ccccc1	57*	-2	-2	8	0
CC(C)c1ccc2nc(N)sc2c1	-19	-3	1	-6	0
COCCNC(=O)CSc1nc2cc3c(cc2c(=O)n1CCCC(=O)NCc1ccc2c(c1)OCO2)OCO3	.	9	.	.	.
C=CCNC(=O)c1cccc(NS(=O)(=O)c2ccc(Cl)cc2)c1	-4	-26	-1	-7	0
CCNC(=O)C1CCCN(C(=O)c2cccc(C#N)c2)CC1 (stereo unspecified)	.	.	-5	1	.
Cc1cccc(OCCCN2CCCCCC2)c1	40*	-15	1	-20	0
C/C(=N\NC(=O)c1ccc(C)cc1C)c1ccc2c(c1)OCO2	-3	-3	-1	-8	-1
COc1ccc(Cl)cc1NC(=O)CN(C)C(=O)c1ccc(OCc2ccccc2)c(OC)c1	37*	-11	-5	-44	0
O=C(COC(=O)C1CCN(S(=O)(=O)c2cc([N+](=O)[O-])ccc2Cl)CC1)Nc1ncc(Cl)cc1Cl	14	-7	3	70*	1
COc1cc2[nH]cc(C(=O)NCc3ccccc3)c(=O)c2cc1OC	10	15	5	-4	1
O=C(O)c1ccc(NS(=O)(=O)c2ccc3c(c2)C(=O)c2ccccc2C3=O)cc1	-8	2	3	29	0
Cc1[nH]c2ccc(C(=O)NCCCN(C)C3CCCCC3)cc2c1C	34*	-27	-5	-40	0
Cc1cccn2c(=O)c3cc(C(=O)N4CC(C)CC(C)C4)sc3nc12 (stereo unspecified)	-3	38*	-4	-4	2
SMILES	D2 antagonist	D2 PAM-1	D2 ag-1	D2 PAM-2	D2 ag-2
OCCN(CCO)c1nc(N2CCCCC2)c2nc(N(CCO)CCO)nc(N3CCCCC3)c2n1	22	-10	8	-7	42*
COc1ccc(CNC(=O)CN(C(=O)c2snc(C(N)=O)c2N)c2ccc(OC)c(OC)c2)cc1	31*	-5	3	2	0
O=C(Cn1c(=S)[nH]c2ccccc2c1=O)N1CCN(c2ccccc2)CC1	31*	3	-4	-3	3
CC(=O)Nc1sc(N/N=C\c2ccccc2Cl)nc1-c1cccs1	-11	23	14	55*	-1
Cn1nc(C(F)(F)F)c2cc(C(=O)Nc3ccc(Cl)cc3)sc21	64*	-25	2	-37	1
COc1ccc(CNC(=O)c2cc(-c3ccccc3OC)on2)cc1	91*	-27	-3	-20	-1
Cc1ccc([N+](=O)[O-])c(OCCN2CCC(Cc3ccccc3)CC2)c1	68*	-32	-3	-16	1
CC(=O)c1ccccc1OCC(O)CN1CCN(c2ccccn2)CC1 (stereo unspecified)	15	0	11	-6	0
NC(=O)C1(N2CCCCC2)CCN(c2ccc3nnc(-c4ccccc4)n3n2)CC1	-13	32*	?	-4	0
CCOCCCNCc1ccc(OCCC(C)C)c(OC)c1	35*	-9	-6	-8	-1
Cc1ccc(/C=N/N2CCN(Cc3ccc(C)cc3)CC2)cc1	55*	-20	1	-13	0
COc1ccccc1N1CCN(Cc2ccco2)CC1	-11	-16	1	-6	4
CCOc1ccc(N(CC(=O)N2CCCCCC2)S(=O)(=O)c2ccc(C)cc2)cc1	-8	-1	-5	-14	1
COCCCNC(=O)c1ccc2nc([C@@H]3O[C@H](CO)[C@H](O)[C@H](O)[C@H]3O)[nH]c2c1	.	.	-3	-9	.
Cc1oc(-c2ccc(C(=O)Nc3ccc(F)cc3F)cc2)nc1COc1ccccc1	.	7	.	.	1
Cc1ccc(S(=O)(=O)Nc2cccc(C(=O)NCC(c3ccccc3)N(C)C)c2)cc1F (stereo unspecified)	79*	-28	-3	-4	0
CCOc1ccc(CNc2ccc(N3CCCC3)cc2)cc1	-28	2	2	3	0
COc1ccc(C(c2nnnn2C2CCCCC2)N2CCN(c3ccc(OC)cc3)CC2)cc1 (stereo unspecified)	-8	3	-4	-21	0
O=C1Nc2ccccc2Nc2ccccc21	-8	26	-2	-7	1
COc1ccc(C(=O)CCN2CCCCCC2)cc1	-7	-8	-2	-14	3
Cc1cccc2sc(NC(=O)C3CCCO3)nc12 (stereo unspecified)	32*	-4	-1	-4	0
O=C(NCC(c1cccnc1)N1CCOCC1)c1cccs1 (stereo unspecified)	34*	-2	0	-1	1
O=C(O)CC/C(=N\Nc1ccc(S(=O)(=O)N2CCCC2)cc1[N+](=O)[O-])c1cccs1	-2	12	-4	-17	1
CCOc1ccccc1CNC(=O)CSc1n[nH]c(-c2ccccc2Cl)n1	.	-8	.	.	0
CCc1nn(CC(=O)NCCCN2CCN(C)CC2)c(=O)c2cc3sc(C)cc3n12	3	1	-2	-16	1
Cc1cc(C)nc(N(C#N)Cc2ccccc2C)n1	50*	-3	0	-5	0
Cc1ccc2nc(COc3ccccc3NC(=O)c3ccc(F)cc3)cc(=O)n2c1	.	8	.	.	1
